EWS-Fli block: EWS/Fli transcriptional activity inhibition | A673 NR0B1-luciferase reporter, viability-normalised | inhibition, % at 12.6 µM | 0.67% of 350,000 active;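 active = mean inhibition of at least 50% after viability correction, with every replicate also passing that limit; inconclusive = mean reaches 50% but only one of two replicates passes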;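 note: firefly luciferase signal divided by Alamar Blue viability fluorescence both relative to DMSO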
MITF TRPM1 inh: inhibitors of MITF-driven TRPM1 promoter in melanoma cells. 0.83% of 330,000 active. inhibition, % at 12.5 µM. AID 488899. SK-MEL-5 TRPM1 promoter luciferase, 24 h;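 active = mean inhibition across replicates of 60% or more, whatever share of single replicates reaches that level; inconclusive = some that reach 60%, reason not given; inactive = mean inhibition across replicates below 60%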
EBV LMP1 NFkB: reduces LMP1-driven NF-kappaB luciferase signal | 0.69% of 350,000 active | inhibition, % at 12.5 µM | LMP1-induced NF-kappaB luciferase reporter cells, luminescence; in the data active = inhibition above about 41%; inconclusive = no clear call, values can overlap the other calls
PAX8 reporter: inhibitors of PAX8 transcriptional activity in RMG-I cells; 1.2% of 360,000 active; AID 652154; inhibition, % at 12.6 µM; RMG-I TPO-luciferase reporter, SteadyGlo, 24 h;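 active = mean replicate inhibition at least 60% with every replicate also reaching 60%; inconclusive = only one of the two criteria is met; inactive = mean below 60% and not all replicates reaching 60%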;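 note: luciferase light reporting Pax8 driven TPO promoter activity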
Shn3 inh set2: inhibitors of Schnurri-3 3'UTR reporter in osteoblasts; 0.52% of 360,000 active; inhibition, % at 12.5 µM; AID 588674; Clone20 osteoblast Shn3 3'UTR firefly luciferase, 24 h;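 active = mean inhibition of at least 75% with every replicate also reaching 75%; inconclusive = mean inhibition at least 75% but some replicate below; inactive = mean inhibition below 75%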
LGR2 inh: blocks bursicon-induced cAMP signaling via Drosophila LGR2; 0.35% of 380,000 active; AID 720647; inhibition, % at 9.99 µM; HEK293 LGR2, CRE-luciferase, bursicon-stimulated, 4 h;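 active = drop in luminescence signal, shown as inhibition above about 50% in the replicate tests, limit read from the data, passing the limit was not always enough; inconclusive = probably only some replicates passing the limit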;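 note: agonist challenge used bursicon conditioned medium at about half maximal strength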
Hits are given with their value; . = inactive; ? = inconclusive; / = no result shown. Rows were chosen to be rich in hits. Some 2.2% of all compounds tested hit in one or more screens of this group.

SMILES | EWS-Fli block | MITF TRPM1 inh | EBV LMP1 NFkB | PAX8 reporter | Shn3 inh set2 | LGR2 inh
COC(=O)c1ccccc1NC(=O)Nc1cc(C)ccn1 | . | . | . | . | . | .
CCn1c2ccccc2c2cc(/C=N/NC(=O)c3ccncc3)ccc21 | . | . | ? | . | . | .
O=C(C1CCC1)N1CC(=O)N2[C@H](CO)[C@@H](c3ccc(C#Cc4cccc(F)c4)cc3)[C@@H]2C1 | . | / | / | . | / | .
Cc1ccc(S(=O)(=O)Nc2ccc3c(c2)C(=O)N([C@@H](C)CO)C[C@H](C)[C@@H](CN(C)S(=O)(=O)c2ccc(Cl)cc2)OCCCC[C@@H](C)O3)cc1 | . | / | / | . | / | .
COCCn1c(SCC(=O)N2CCC(C)CC2)nc2ccccc2c1=O | / | . | . | / | . | .
CNC(=O)C[C@H]1CC[C@@H]2[C@@H](COc3ccc(NC(=O)c4ccc(C(F)(F)F)cc4)cc3C(=O)N2C)O1 | . | / | / | . | / | .
COc1ccc(C2c3ccc4ccccc4c3Oc3ncn(CCO)c(=N)c32)cc1 (configuration not stated) | / | 77.5 | . | / | . | .
COc1ccc(C(=O)Nc2ccc3ncccc3c2)cc1 | 58.0 | . | . | . | . | 59.5
C[C@@H]1CN([C@H](C)CO)C(=O)c2cc(-c3cccc(F)c3)cnc2O[C@@H]1CN(C)Cc1cccc(F)c1 | . | / | / | / | / | .
COc1ccccc1OCCN1CSC(=S)N(C)C1 | / | 69.5 | . | . | . | .
Cc1cccc(N2CCN(C3=NC(=O)/C(=C\c4cn[nH]c4-c4ccccc4)S3)CC2)c1 | / | . | . | . | . | .
Cc1ccc(C)c(-n2cc(CNCCCn3cccn3)c(-c3ccccc3)n2)c1 | . | . | . | . | . | .
CN(C)c1ccc(NC(=S)c2ccccn2)cc1 | 86 | 79 | 73 | ? | . | 99
Cc1ccc(-c2ccc3c(c2)O[C@H](CN(C)Cc2ccccn2)[C@@H](C)CN([C@@H](C)CO)S3(=O)=O)cc1 | 57.7 | / | / | / | / | .
CCC1(O)C(=O)OCc2c1cc1n(c2=O)Cc2cc3c(N)cccc3nc2-1 (configuration not stated) | 55 | 72 | 73 | 110 | . | 98
CCC(CO)[n+]1c(C)cc(/C=C2\Sc3ccccc3N2Cc2ccccc2)cc1C (configuration not stated) | ? | 82 | . | . | . | .
C[C@H](NCc1c[nH]c2ccccc12)c1ccccc1 | . | . | 81 | . | . | .
C=CCNC(=O)[C@@H]1[C@H]2C(=O)O[C@H](c3ccccc3)[C@H](c3ccccc3)N2[C@H](c2ccccc2OCCO)[C@@]12C(=O)N(C(=O)OCCOC)c1ccc(C#CC3(O)CCCCCC3)cc12 | . | / | / | 71 | / | /
COCC(=O)N[C@@H]1CC[C@H](CC(=O)N2CCCCC2)O[C@@H]1CO | . | / | / | . | / | .
CCC(=O)Nc1ccc2c(c1)C(=O)N(C)C[C@@H](OC)[C@H](C)CN(Cc1nccs1)[C@@H](C)CO2 | . | / | / | / | / | .
CC1(C)CC(=O)C2=C(C1)N1C(=C(C#N)C2c2ccc(Cl)cc2)N=C(N)c2ccccc21 (configuration not stated) | . | . | . | 67 | . | .
CCCC(=O)Nc1ccc2c(c1)C(=O)N(C)C[C@H](OC)[C@H](C)CN(Cc1ccccc1F)[C@H](C)CO2 | . | / | / | / | / | .
CC(C)(C)n1nnnc1C(c1ccc(C(F)(F)F)cc1)N(Cc1ccccc1)Cc1ccco1 (configuration not stated) | / | . | . | / | 88 | /
CCC(NC(C)C)C(O)c1ccc(O)c2[nH]c(=O)ccc12 (configuration not stated) | / | . | 74 | / | . | /
C[C@H]1CN([C@@H](C)CO)C(=O)c2cc(NC(=O)Nc3ccc(C(F)(F)F)cc3)ccc2O[C@@H]1CN(C)Cc1ccc(Cl)c(Cl)c1 | 58 | / | / | / | / | .
SMILES | EWS-Fli block | MITF TRPM1 inh | EBV LMP1 NFkB | PAX8 reporter | Shn3 inh set2 | LGR2 inh
Nc1c(C(=O)N2CCOCC2)sc2nc3c(cc12)CCCC3 | . | . | 56 | 71 | . | 71
CO[C@H]1CN(C)C(=O)c2cc(NC(=O)c3ccc(-c4ccccc4)cc3)ccc2OC[C@@H](C)NC[C@H]1C | . | / | / | . | / | .
c1nc(N2CCCCC2)c2[nH]cnc2n1 | . | . | . | . | . | .
CC(C)(C)c1nc2c(s1)CCc1onc(-c3ccc(Br)cc3)c1-2 | . | . | 42.9 | . | . | .
C[C@H]1CN([C@@H](C)CO)C(=O)c2cc(C#Cc3ccc(F)cc3)cnc2O[C@@H]1CN(C)C | . | / | / | / | / | .
COc1ccccc1C(=O)Nc1ccc2c(c1)C(=O)N(C)[C@@H]1CC[C@@H](CC(=O)NCc3ccc(Cl)c(Cl)c3)O[C@H]1CO2 | . | / | / | 92.7 | / | .
CCCCc1nnc(NC(=O)CCS(=O)(=O)c2ccc(Cl)cc2)s1 | . | . | . | 77 | . | .
CC(=O)Nc1cc(C(=O)NCc2ccco2)ccc1Sc1ccc(Cl)cc1 | . | . | . | . | . | /
CNC(=O)OCc1nc(SSC(C)(C)C)n(C)c1COC(=O)NC | 67 | . | . | . | 96 | .
C[C@@H]1CCCCO[C@@H](CN(C)Cc2ccc(C(F)(F)F)cc2)[C@@H](C)CN([C@H](C)CO)C(=O)c2cc(NC(=O)Cc3ccccc3)ccc2O1 | . | / | / | . | / | .
O=C(c1cccnc1)N1C[C@@H]2[C@H](c3ccccc31)[C@H](CO)N2C(=O)C1CCCC1 | . | / | / | . | / | .
C[C@@H]1CCCCO[C@@H](CN(C)C(=O)CCCN(C)C)[C@@H](C)CN([C@H](C)CO)C(=O)c2cc(NC(=O)c3ccccc3)ccc2O1 | . | / | / | . | / | .
CO[C@H]1CN(C)C(=O)c2ccc(NC(C)=O)cc2OC[C@@H](C)N(Cc2ccc(F)cc2)C[C@@H]1C | . | / | / | / | / | .
CC(C)NC(=O)Nc1ccc2c(c1)C(=O)N(C)[C@@H]1CC[C@H](CC(=O)Nc3ccccc3)O[C@H]1CO2 | . | / | / | . | / | .
CC(=O)N(C)C[C@@H]1Oc2ncc(C#Cc3ccccc3)cc2C(=O)N([C@H](C)CO)C[C@@H]1C | . | / | / | / | / | .
